TROY NFkB inh: blocks TROY-dependent signaling in reporter cells; Q293 LMP1-TROYcd NF-kB luciferase reporter, 4 h; inhibition, % at 10 µM; hit rate 0.98% among 360,000; AID 1347056;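 active = compounds whose plate-normalised and pattern-corrected inhibition of the luciferase reporter signal at the single screening dose is 50% or more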
CF NFkB inh: blocks PAF-induced NF-kB reporter in cystic fibrosis cells; KKLEB NF-kB-GFP reporter, GFP fluorescence overnight; inhibition, % at 5 µM; hit rate 0.86% among 360,000; AID 588850;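 active = at least 50% inhibition at 5 µM, scaled per plate between neutral and stimulator controls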;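 note: PAF is a Pseudomonas aeruginosa culture filtrate used as stimulus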
TWEAK Fn14 block: blocks TWEAK-Fn14 interaction in a reporter cell assay | hit rate 2% among 360,000 | TWEAK-stimulated Fn14 reporter cells, luciferase luminescence, 8 h | inhibition, % at 10 µM | AID 1159606; in the data active = inhibition above about 50%
KKLEB tox: CF airway cell cytotoxicity counter-screen | KKLEB CF airway cells viability, ATPlite luminescence, overnight; stronger effect = lower value; cells stimulated with P. aeruginosa culture filtrate | activity change (cytotoxicity), % at 5 µM | hit rate 0.36% among 360,000 | AID 602141;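 active = corrected activity change at or below -50% at 5 µM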
Peg3 promoter: reduces Peg3 promoter-driven luciferase expression in HeLa; AID 588405; HeLa PEG-Prom luciferase reporter, luminescence, overnight; hit rate 1.7% among 360,000; inhibition, % at 20 µM;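 active = inhibition of at least 50% at 20 µM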
HIF-2a inh: blocks HIF-2a reporter activity; 786-0 RCC cells HIF-2a reporter, luciferase luminescence, overnight; hit rate 0.72% among 360,000; AID 624352; inhibition, % at 18.8 µM;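 active = inhibition of the luminescence signal of 40% or more relative to plate controls, in a single-dose primary screen at 18.75 µM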
Numbers stand for hits. Rows were chosen to be rich in hits. Some 4% of all compounds tested hit in one or more screens of this group.

How did CCCC(C(=O)O)n1c(O)c(C=C2N=c3ccccc3=N2)sc1=S (configuration not stated) do in these assays?
TROY NFkB inh: inactive; CF NFkB inh: inactive; TWEAK Fn14 block: inactive; KKLEB tox: inactive; Peg3 promoter: inactive; HIF-2a inh: inactive

How did CCn1c(N)c(C(=O)NCC2CCCO2)sc1=S (configuration not stated) do in these assays?
CF NFkB inh: inactive; TWEAK Fn14 block: 85; KKLEB tox: inactive; Peg3 promoter: inactive; HIF-2a inh: inactive

How did CC(=O)Nc1cccc(-c2csc(C(C)(O)c3cccc(F)c3)n2)c1 (configuration not stated) do in these assays?
TROY NFkB inh: inactive; CF NFkB inh: inactive; TWEAK Fn14 block: inactive; KKLEB tox: inactive; Peg3 promoter: inactive; HIF-2a inh: inactive

Results for Cc1ccc(-c2csc(/C(C#N)=C/Nc3ccc4c(c3)OCCO4)n2)cc1 ?
TROY NFkB inh: inactive; CF NFkB inh: 67.8; TWEAK Fn14 block: inactive; KKLEB tox: -66.2; Peg3 promoter: inactive; HIF-2a inh: inactive

Results for C=CCC1c2cccc(C(=O)O)c2C(=O)N1c1cccc(C)c1 (configuration not stated) ?
TROY NFkB inh: inactive; CF NFkB inh: inactive; TWEAK Fn14 block: inactive; KKLEB tox: inactive; Peg3 promoter: inactive; HIF-2a inh: inactive

How did COc1cccc(/C=N/NC(=O)c2ccncc2)c1OC(=O)c1ccc(Br)cc1 do in these assays?
TROY NFkB inh: inactive; CF NFkB inh: inactive; TWEAK Fn14 block: inactive; KKLEB tox: inactive; Peg3 promoter: inactive; HIF-2a inh: inactive
